Screens deposited in PubChem by several laboratories.
This is a sample that favours compounds with a hit; in the whole collection about 3.5% have one here.
Mtb hypoxia inh: PubChem AID 1159583; M. tuberculosis hypoxia-regulated fluorescent reporter, fluorescence; fluorescence inhibition, % (test concentration not listed); actives 0.1% (n = 300,000); in the data active = fluorescence inhibition mostly above about 23%, no sharp cut-off; inactive = mostly below about 17%
Mtb FBA inh: Mtb FBA enzyme inhibitors, primary screen, biochemical, fluorescence, strain H37Rv. Fructose-bisphosphate aldolase (Mycobacterium tuberculosis (strain ATCC 25618 / H37Rv)), …. purified M. tuberculosis FBA, fluorescence read-out. inhibition, % at 1 µM. actives 2.3% (n = 360,000). AID 588726, 2011;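 also: 0% = vehicle and 100% = reference inhibitor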
Rv3671c inh: Rv3671c serine protease inhibitors, primary screen, biochemical, fluorescence polarization, M. tuberculosis H37Rv. P9WHR9. inhibition, % at 5.96 µM. actives 0.048% (n = 320,000); in the data active = inhibition above about 38%;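 also: extracellular domain of Rv3671c used as enzyme; 0% = enzyme with DMSO and 100% = no enzyme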
Target sequence (P9WHR9 whole entry, looked up, the tested form may be a part): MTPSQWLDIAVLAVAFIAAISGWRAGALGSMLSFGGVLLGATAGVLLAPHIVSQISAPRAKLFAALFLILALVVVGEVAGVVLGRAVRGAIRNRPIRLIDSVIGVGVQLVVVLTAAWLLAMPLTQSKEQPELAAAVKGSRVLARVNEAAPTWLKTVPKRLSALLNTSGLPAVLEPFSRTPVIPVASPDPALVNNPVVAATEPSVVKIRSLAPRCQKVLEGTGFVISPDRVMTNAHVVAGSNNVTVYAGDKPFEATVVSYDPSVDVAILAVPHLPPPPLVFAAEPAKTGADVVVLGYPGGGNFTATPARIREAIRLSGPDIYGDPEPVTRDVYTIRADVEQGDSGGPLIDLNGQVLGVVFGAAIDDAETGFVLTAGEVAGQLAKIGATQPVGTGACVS
GDH-TPI counter-1: GDH-TPI coupling enzyme inhibitors, primary screen, artefact control for M. tuberculosis FBA inhibitor project, biochemical, absorbance, full deck; GDH-TPI coupled enzyme counterscreen, NADH absorbance; inhibition, % at 4.8 µM; actives 1.2% (n = 360,000); in the data active = inhibition above about 30%;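 also: 0% = DMSO wells and 100% = wells lacking the enzyme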
FadD28 binding: inhibitors of FadD28 bisubstrate probe binding, primary screen, biochemical, fluorescence polarization, single point; actives 0.22% (n = 360,000); inhibition, % at 12.5 µM; Mycobacterium tuberculosis FadD28 fatty-acid-AMP ligase; in the data active = inhibition above about 8.5%, passing the limit was not always enough
Mtb UGM inh: M. tuberculosis UGM enzyme inhibitors, primary screen, biochemical, fluorescence polarization, single point. purified UGM, fluorescence polarization probe displacement. actives 0.06% (n = 320,000). inhibition, % at 10 µM. UDP-galactopyranose mutase (Mycobacterium tuberculosis (strain ATCC 25618 / H37Rv)), …; in the data active = inhibition above about 10%, passing the limit was not always enough
Mtb FBA confirm: M. tuberculosis aldolase blockers, biochemical, fluorescence, strain H37Rv, confirmation | shares compounds with Mtb FBA inh | purified M. tuberculosis FBA, fluorescence read-out | inhibition, % at 1 µM | actives 78% (n = 5,600);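 also: 0% = vehicle wells and 100% = reference inhibitor wells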
GDH-TPI counter-2: GDH-TPI coupling enzyme inhibitors, artefact control for M. tuberculosis FBA inhibitor project, biochemical, fluorescence, high throughput. shares compounds with Mtb FBA inh. GDH-TPI coupled enzyme counterscreen. inhibition, % at 1 µM. actives 81% (n = 5,600); in the data active = inhibition above about 10%
* hit, by the source's call; . = no result shown; + = active, no number. Rule as the data show it, unless noted: active = inhibition above about 27%; inactive = the rest.

SMILES | Mtb hypoxia inh | Mtb FBA inh | Rv3671c inh | GDH-TPI counter-1 | FadD28 binding | Mtb UGM inh | Mtb FBA confirm | GDH-TPI counter-2
CC[C@H]1C(c2ccc(F)cc2)=NN(c2ccccc2)[C@@H]1CO | -1.1 | 30.4* | . | 13.6 | -0.4 | . | 64.9* | 62.9*
CCCCC(=O)Nc1cccc(-c2nc3ncccc3o2)c1 | 1.1 | 42.9* | 1.2 | 0.5 | -3.4 | -2.0 | -1.4 | -5.1
O=C1CC(c2ccco2)CC2=C1C(c1ccccc1)n1nc(C(F)(F)F)nc1N2 (configuration not stated) | . | 27.6* | -8.2 | 13.0 | -2.6 | 0.1 | 64.0* | 53.3*
Cc1n[nH]c(=O)nc1NN=Cc1cccs1 | 6.6 | . | . | . | . | . | . | .
CC(C)C(NC(=O)OCc1ccccc1)C(=O)NC(C=O)Cc1ccccc1 (configuration not stated) | -0.3 | . | . | . | . | . | . | .
COc1ccc(OC)c(NC(=O)COC(=O)C=Cc2ccc(Cl)cc2)c1 | 9.7 | . | . | . | . | . | . | .
O=C(O)CCC(=NNC(=O)CNC(=O)C(c1ccccc1)c1ccccc1)c1ccccc1 | 3.5 | . | . | . | . | . | . | .
N#Cc1c(C(F)(F)F)cc(-c2ccccc2)nc1SCCN1CCOCC1 | 8.0 | 46.9* | -8.6 | 1.4 | -4.6 | -0.9 | -2.0 | -5.0
CC(=O)Nc1ccc(S(=O)(=O)Nc2cccc(-c3cn4cccnc4n3)c2)cc1 | 7.3 | 64.3* | -5.7 | 17.6 | -8.2 | 3.3 | -3.3 | -9.3
Cc1cc(C)cc(NC(=S)Nc2cccc3ccccc23)c1 | -5.6 | 41.8* | -4.6 | 8.8 | -2.3 | -0.1 | 147.0* | 129.5*
CC1C(=O)OC2CC34C5CC(C(C)(C)C)C36C(OC(=O)C6O)OC4(C(=O)O5)[C@]21O (some centres not stated) | 14.3 | . | . | . | . | . | . | .
O=C(N/C(=C\c1cccc([N+](=O)[O-])c1)C(=O)N1CCOCC1)c1ccco1 | 2.2 | 64.9* | -1.2 | 20.1 | . | -4.1 | 176.1* | 142.2*
COC(=O)c1c(-c2ccc(N(C)C)cc2)sc2ccc(OC)cc12 | 1.0 | 88.8* | 3.7 | 8.5 | -2.5 | -1.9 | + | 157.8*
CSc1ccc(/C=C/C(=O)OCC(=O)NC2CCS(=O)(=O)C2)cc1 (configuration not stated) | 2.6 | 63.9* | -7.8 | 34.8* | -0.2 | -1.5 | 36.6* | 24.4*
O=C(O)c1ccccc1NCN1C(=O)C2CC=C(Cl)CC2C1=O (configuration not stated) | -4.6 | 39.8* | 1.4 | 0.0 | -0.1 | 1.9 | 24.1 | 28.5*
Cc1ccc2cc(C=NNc3ccc(C(=O)O)cc3)c(Cl)nc2c1 | 4.1 | . | . | . | . | . | . | .
COc1ccc(C(=O)CSc2nc3ccccc3n2CC(=O)c2ccccc2)cc1 | 3.5 | 5.3 | -9.3 | 8.8 | -2.9 | -0.5 | . | .
COc1ccc2c(CC(=O)O)cc(=O)oc2c1 | -1.1 | 66.4* | -8.5 | 12.3 | -1.3 | -2.2 | + | +
CC1=CC2=NC(=O)CC(C)(C(=O)N(CC(=O)NC3CCCC3)c3ccccc3F)N2C=C1 (configuration not stated) | . | 46.7* | -1.5 | -8.3 | -4.7 | 1.0 | 44.7* | 37.0*
CCOC(=O)C1C2COc3ccc(OC)cc3C2N2C(=O)c3ccc(Cl)cc3NC(=O)[C@@]12C (some centres not stated) | 2.4 | . | . | . | . | . | . | .
CCN1C(=O)c2cccc3c(S(=O)(=O)N4CCNCC4)ccc1c23 | 2.7 | 27.8* | 1.7 | 21.4 | 0.5 | -0.2 | 73.2* | 65.1*
Nc1c(Cl)cc(Cl)cc1C(=O)OCC(=O)N1CCCC1=O | -0.4 | 13.0 | 0.2 | 4.6 | 0.2 | -0.9 | . | .
CCN1c2ccccc2-c2nc3ccccc3n2C1c1ccccn1 (configuration not stated) | 11.2 | 50.8* | 0.1 | 6.0 | -2.6 | -2.5 | + | +
Cc1csc2ncc(C(=O)NCc3ccccn3)c(=O)n12 | 11.6 | 64.6* | -3.0 | 36.1* | -0.1 | 0.1 | 175.1* | 147.4*
N#Cc1c(C(F)(F)F)cc(-c2ccco2)nc1SCc1ccccn1 | 4.5 | 18.6 | -9.9 | 12.7 | 1.0 | -2.8 | . | .
SMILES | Mtb hypoxia inh | Mtb FBA inh | Rv3671c inh | GDH-TPI counter-1 | FadD28 binding | Mtb UGM inh | Mtb FBA confirm | GDH-TPI counter-2
COc1ccccc1NN=Cc1c(CO)cnc(C)c1O | 0.6 | . | . | . | . | . | . | .
O=C1OCc2nc3cc4c(cc3c(-c3ccc(F)cc3)c21)OCO4 | 7.9 | 72.8* | -3.3 | 13.3 | . | -2.2 | 101.4* | 86.4*
CC(=NNc1ccc(Cl)c(C(=O)O)c1)c1cccc2ccccc12 | -6.2 | . | . | . | . | . | . | .
NC1=NN=C(N2N=C(c3ccc(Br)cc3)CC2(O)C(F)(F)F)n2ncnc2C1 (configuration not stated) | 5.9 | 55.9* | -5.3 | 5.0 | 0.7 | 3.3 | -1.0 | -1.7
CCOc1ccc(-c2nc(S(=O)(=O)c3ccccc3)c(N3CCC(C(N)=O)CC3)o2)cc1 | -2.0 | 1.9 | 3.1 | 4.1 | -0.9 | -3.8 | . | .
COc1ccc(C(=O)N/N=C/c2ccc(N(C)c3ccccc3)cc2)cc1 | . | 40.9* | 3.5 | 26.1 | 3.9 | -0.2 | 109.4* | 99.0*
CCOC(=O)c1c(-c2ccc(F)cc2)cn2ccccc12 | . | 98.7* | -2.1 | 23.4 | -2.0 | 0.6 | 139.1* | 100.4*
CC(=NNC(=O)c1ccccn1)c1ccc(O)cc1 | 7.0 | . | . | . | . | . | . | .
CS(=O)(=O)c1ccc2c(c1)sc1nc(=O)c(/C=C3/C=CC(=O)C(O)=C3)c(N)n12 | 13.6 | 5.9 | -3.2 | 17.3 | 7.6 | -5.1 | . | .
O=C(CN1CCCc2ccccc21)NN=Cc1ccc(F)cc1F | -6.4 | . | . | . | . | . | . | .
C=C(C)Cn1c(SCC(=O)NN=Cc2cccc(O)c2)nc2ccccc2c1=O | 7.1 | . | . | . | . | . | . | .
CCn1c(C)c(CCC(=O)O)c(=O)n2nc(-c3ccccc3OC)cc12 | -8.7 | 53.7* | 7.3 | 11.8 | 1.3 | 1.9 | 39.5* | 40.6*
COc1cc(OC)c(OC)cc1C=NNC(=O)CCc1c(C)n[nH]c1C | -3.6 | . | . | . | . | . | . | .
O=C(N/N=C/c1cc(Cl)ccc1O)c1ccc(Br)cc1 | . | 26.9* | -3.8 | 11.5 | 1.5 | 0.2 | 77.9* | 56.6*
NC1=NC(c2cn[nH]c2-c2cccc(F)c2)n2c(nc3ccccc32)N1 (configuration not stated) | 12.0 | 2.1 | -1.0 | 1.2 | -4.2 | -0.2 | . | .
OC[C@@H]1CCCN1Cc1cn(-c2ccccc2)nc1-c1ccc2c(c1)OCO2 | 7.6 | 28.8* | 6.3 | 23.4 | -2.3 | 3.7 | 54.4* | 35.0*
CCCOP(=O)(OCCC)c1nc(-c2ccccc2)oc1NCc1ccccc1 | -0.7 | 57.0* | 5.1 | 12.4 | 0.4 | -1.7 | 0.6 | -1.1
COc1ccc(Cl)cc1C1=CC(=O)CC(c2ccc(F)cc2)C1 (configuration not stated) | 5.8 | . | . | . | . | . | . | .
